In ChEMBL document CHEMBL3988442, “University of Dundee, Small-Polar-MMV Screening Library” (2021):
Hit rate of the full screen: of about 48,000 compounds, about 13,000 (27%) showed an effect of 50% or more. The list shows a part of the results.

Each compound was assayed on Wolbachia pipientis (assay: Anti-Wolbachia Cell-Based Screen). Details: 5 µM.
Type: functional
Design: scale not given: in the data most compounds retested in dose-response had high values

Row | Structure (SMILES) | Percent Effect [%]
1 | COC(C)(C)Cn1ccnc1-c1cccc(C(C)N(C)C)c1 (stereo not given) | 3.994
2 | CC(C)NC(=O)CN1CCC2(CC1)OCCO2 | -0.8474
3 | Cc1ccc(NC2CCCN(C3Cc4ccccc4C3)C2)nn1 (stereo not given) | -17.09
4 | Cc1ccoc1C(=O)NCC(c1ccccc1Cl)N1CCOCC1 (stereo not given) | -4.275
5 | O=C(c1c[nH]c(=O)c(Cl)c1)N1CCc2ccccc2C1 | 10.27
6 | CN(C)C(CNC(=O)c1nc(N2CCOCC2)ncc1Cl)c1cccs1 (stereo not given) | 4.739
7 | O=C(c1ccco1)N1CCCC2(C1)CN(c1nncs1)CCO2 (stereo not given) | 86.33
8 | CCN1Cc2ccccc2N(C(=O)C2CCC2)CCC1=O | 94.47
9 | CN(Cc1ccco1)C(=O)CN1CCCC1Cn1cccn1 (stereo not given) | -1.962
10 | Cc1ccc(Cl)cc1N1CCC(CNC(=O)CCn2ccnc2)C1 (stereo not given) | 19.22
11 | CN1CCN(Cc2ccccc2CNC(=O)c2cc(Cl)ccc2F)CC1 | -3.272
12 | Cc1cc(C(=O)NCc2ccc(-c3n[nH]cc3C(=O)N(C)C)cc2)on1 | 136.2
13 | Cc1[nH]ncc1C(=O)N1CCN(CC(O)C(C)(C)C)CC1 (stereo not given) | 6.282
14 | CC(NC(=O)NC1CCN(Cc2ccncc2)CC1)c1ccc(F)cc1 (stereo not given) | 24.84
15 | COc1ccc(CC(=O)N2CCc3nc(C(=O)N(C)C)sc3CC2)cc1 | -11.26
16 | CCc1nccn1CCC(=O)N1CCOC(c2ccc(F)cc2)C1 (stereo not given) | 5.391
17 | COCC1CC2(CCN(C(=O)c3ccc(OC)c(Cl)c3)CC2)CO1 (stereo not given) | 1.634
18 | Cc1ccc2ncn(CC(O)CN3CCC(C)CC3)c(=O)c2c1 (stereo not given) | 8.084
19 | CC(C)CNC(=O)c1cc(C2CC2)nc2onc(C3CCNCC3)c12 | 97.28
20 | CN(Cc1cscn1)C1CCCN(Cc2noc(C3CC3)n2)C1 (stereo not given) | 3.354
21 | COCCN(C)C(=O)c1nc2c(s1)CCCN2c1ncccn1 | -1.851
22 | O=C1CO[C@H]2CN(S(=O)(=O)c3ccccc3)C[C@H]2N1Cc1ccccn1 | 1.166
23 | CC(C)(C)c1nc(CN2CCCC2Cn2cncn2)no1 (stereo not given) | 86.44
24 | O=C(CSc1ccc2c(c1)OCCO2)NS(=O)(=O)c1cc(F)ccc1F | -16.91
25 | CC(C)c1nc(C2CCCN(C(=O)CN(C)S(C)(=O)=O)C2)no1 (stereo not given) | -21.51

Row | Structure (SMILES) | Percent Effect [%]
26 | Cc1n[nH]/c(=N\C(=O)c2c3c(nc4onc(C)c24)CCC3)s1 | 84.01
27 | Cc1ccc(C(N)c2cccs2)cc1 (stereo not given) | 13.29
28 | CCc1cnc(NCc2nc(COC)no2)nc1 | 3.706
29 | CCC(=O)Nc1cc(Br)cn(C)c1=O | 3.06
30 | COc1nonc1NCn1nc(C)cc1C | 152
31 | CC(C)OC(=O)N1CCC(Cc2cccc(C(N)=O)c2)C1 (stereo not given) | 0.346
32 | N#Cc1cccnc1N1CCCC(CO)(Cc2ccccc2F)C1 (stereo not given) | 12.54
33 | O=C(O)C(F)(F)F.O=C(O)C(F)(F)F.c1cnc(N2CC[C@@H](N3CCOCC3)[C@@H]2Cc2ccncc2)nc1 | -7.245
34 | COCCN(CCOC)Cc1c(C)nc2ccccc2c1O | 87.45
35 | COc1ccc(N(c2ccc(C)cc2)c2ccc(C(=O)O)s2)cc1 | 128.9
36 | Cc1ccccc1OC1CCN(CC(=O)Nc2cn(C)nc2C)CC1 | 143.3
37 | CC(C)Cc1noc(CC2CCS(=O)(=O)C2)n1 (stereo not given) | -7.316
38 | CNc1cc(CNC(=O)c2ccnc(OC)c2)nc(-c2ccncc2)n1 | 103.5
39 | CC(NC(=O)c1cc(C(C)C)[nH]n1)C(=O)Nc1ccccc1 (stereo not given) | -6.667
40 | Cc1cc(C)n(CCCn2cncc2-c2ccc3c(c2)CC(C)N3C)n1.Cl (stereo not given) | 95.59
41 | COCc1noc(-c2ccc(N3CCCC3c3nccs3)nc2)n1 (stereo not given) | 1.711
42 | COCCN1CCC(CN(C)c2nc3c(s2)c(C)nn3C)C1 (stereo not given) | -0.8373
43 | CCc1nc(C2CCCN(C(=O)c3cn(C)nc3C)C2)no1 (stereo not given) | -1.661
44 | CCc1cc(O)nc(C2CCCN2C(=O)c2cccnc2)n1 (stereo not given) | -9.162
45 | O=C(CNc1cccc(CC(F)(F)F)c1)NCc1ccco1 | 5.703
46 | CCn1cncc1C1CC(=O)Nc2c1c(C)nn2-c1ccc(C)cc1 (stereo not given) | -3.451
47 | CCc1nc(C)ncc1C(=O)N1CCN(CC)c2ccccc21 | -9.426
48 | Cc1occc1C(=O)Nc1ccnc(OC2CCOC2)c1 (stereo not given) | 30.35
49 | O=C(c1[nH]nc(C2CC2)c1Cl)N1CCN(C2CC2)C(=O)C1 | -4.23
50 | Cc1ccc2c(n1)N(CCN(C)C)CCN(C(=O)N1CCOCC1)C2 | -2.22

Row | Structure (SMILES) | Percent Effect [%]
51 | c1ccc(Cn2ccnc2CN2CCOC(Cn3cccn3)C2)cc1 (stereo not given) | 5.197
52 | O=C(NCCc1ccccc1)N1CC[C@@H]2CNS(=O)(=O)[C@@H]2CC1 | -17.14
53 | O=C(C[C@H]1[C@H]2CN(Cc3ccc(F)cc3)C[C@@H]12)N1CCCC1.O=C(O)C(F)(F)F | -45.89
54 | NC(=O)CN1CCC(C(=O)NCCn2cc(Cl)cn2)CC1 | 2.042
55 | O=C(COCc1ccccc1Cl)N1CCCC(n2cccn2)C1 (stereo not given) | 1.04
56 | Cc1cnc(C(=O)N2CCC3(CCN(Cc4ccccn4)C3=O)C2)cn1.O=C(O)C(F)(F)F (stereo not given) | 102.4
57 | N#Cc1cc(NC(=O)c2ccccc2)ccc1N1CCC(O)CC1 | 8.386
58 | CCOc1ncccc1C(=O)NCC(O)c1ccc(F)c(F)c1 (stereo not given) | -43.97
59 | Cc1[nH]c2c(F)cccc2c1CC(=O)N1CCC(NS(C)(=O)=O)CC1 | 3.004
60 | COc1cc2c(cc1OC)C(=O)C(Sc1nnc(C)o1)C2 (stereo not given) | 89.14
61 | CC(C)c1noc(C2CCCN2S(=O)(=O)Cc2ccc(F)cc2)n1 (stereo not given) | -21.21
62 | Cc1nc(O)c2nnn(C[C@H]3CCCN3C(=O)c3ccc(F)cc3)c2n1 | 99.59
63 | O=C(O)C(F)(F)F.OCCOCc1n[nH]c2c1CN(Cc1ccccn1)C2 | -2.311
64 | CN(C)[C@@H]1CCN(C(=O)C2CCOCC2)[C@H]1Cc1ccncc1.O=C(O)C(F)(F)F.O=C(O)C(F)(F)F | -5.936
65 | COC(=O)C(C)(C)NC(=O)c1cc2sc(N(C)C)nc2s1 | -3.943
66 | CN(Cc1ccc(OC(F)F)cc1)C(=O)CS(=O)(=O)c1ccc(Cl)cc1 | -2.734
67 | Cc1nc[nH]c1-c1nnc(SCC(=O)O)n1-c1ccccc1C(F)(F)F | -17.22
68 | CC(=O)c1cc(CN2C[C@H]3CC[C@@H]2CN(S(=O)(=O)N(C)C)C3)cs1 | -15.69
69 | O=C(NCCc1cccs1)N1CCCC2(CCC(=O)N(C3CC3)C2)C1 (stereo not given) | -0.08952
70 | O=C(CN1CCOC1=O)N1CCc2nnc(Cc3ccccc3)n2CC1 | 1.802
71 | N#Cc1ccc(Cl)cc1NCC1CCOC1 (stereo not given) | 108.5
72 | CC(CNC(=O)c1cccnc1O)Cn1cccn1 (stereo not given) | -0.5981
73 | Cc1nc(C(C)Nc2nc3c(s2)c(C)nn3C)n[nH]1 (stereo not given) | 87.1
74 | CC(=O)N1CCO[C@@H]2CN(Cc3ccccc3Cl)C[C@@H]2C1.O=C(O)C(F)(F)F | 111.8
75 | CC(C)CC(O)C1CCN(Cc2ccc(N(C)C)nc2)CC1 (stereo not given) | 7.143
